Assay results from the supplement of paper PMC6555819.

Key:
Experiment in all cases: PBM binding z-score (relative to random genomic background probes); higher = stronger binding; sequences stand for … in GC…GCGATTGACAGCGTAGAATGAAGG
[1] = system: FXR:RXRa (NR concentration 270 nM, RXRa partner concentration 90 nM)
In short: (§1)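 On custom Agilent 4×180K arrays, double-stranded probes with 34-nt variable regions carried direct-repeat seeds, single-nucleotide variants, half-site ablations or random human genomic background. Ligand-free nuclear receptor dimers were applied for 1 h, and binding was read with antibodies against each partner (one per run). Binding z-scores come from regression-normalized fluorescence, with the random background probes as reference.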

[2] = system: LXRa:RXRa (NR concentration 270 nM, RXRa partner concentration 90 nM)
In short: as §1

[3] = system: LXRa homodimer (NR concentration 270 nM)
In short: as §1

[4] = system: LXRb:RXRa (NR concentration 270 nM, RXRa partner concentration 90 nM)
In short: as §1

[5] = system: LXRb homodimer (NR concentration 270 nM)
In short: as §1

[6] = system: PPARa:RXRa (NR concentration 270 nM, RXRa partner concentration 90 nM)
In short: as §1

[7] = system: PPARg:RXRa (NR concentration 180 nM, RXRa partner concentration 90 nM)
In short: as §1

[8] = system: PPARg:RXRa 270nM:90nM, anti-RXR (NR concentration 270 nM, RXRa partner concentration 90 nM)
In short: as §1

[9] = system: PPARg:RXRa 30nM:10nM, anti-RXR (NR concentration 30 nM, RXRa partner concentration 10 nM)
In short: as §1

[10] = system: PPARg:RXRa 90nM:30nM, anti-RXR (NR concentration 90 nM, RXRa partner concentration 30 nM)
In short: as §1

Sequence | PBM binding z-score [1] | PBM binding z-score [2] | PBM binding z-score [3] | PBM binding z-score [4] | PBM binding z-score [5] | PBM binding z-score [6] | PBM binding z-score [7] | PBM binding z-score [8] | PBM binding z-score [9] | PBM binding z-score [10]
TGTCAAAGTTCAAAGGTAACGCAAGTATCCACAC | 7.39 | 6.39 | 4.52 | 4.83 | 1.75 | 6.18 | 9.31 | 8.11 | 5.51 | 7.89
AATACATGGTCATCGTAGGCCAGAGTACGCACAG | 0.0777 | 0.702 | 0.0647 | -0.141 | -0.0432 | 0.289 | 1.22 | 0.533 | 0.2 | 0.514
AGATTGAGGTTATTAAGATCAGGGAATTGCGGTC | 1.61 | 1.28 | 0.39 | 1.32 | 0.271 | 2.42 | 1.08 | 1.65 | 0.461 | 1.17
ATATGTAGGTTCAGGGTCATTCAGGTTGGTTCGC | 4.82 | 4.56 | 2.81 | 4.44 | 1.46 | 5.2 | 7.3 | 7.14 | 6 | 7.46
TCTGCTAGGTCAGATGGTCAGCTAACGAGCTGCC | 1.36 | 0.977 | -0.468 | 0.356 | -0.258 | 1.86 | 1.57 | 2.53 | 1.8 | 2.34
TCATATACGTAAACAGGTGAAAGTCCGTAAGTTA | 1.15 | 1.2 | 0.468 | 1.33 | 0.615 | 1.75 | 1.14 | 2.99 | 4.45 | 3.61
ACTAGTTGGTCAGCTGAGGGCACACACAATTCGG | 0.819 | 0.0659 | 0.172 | 0.183 | -0.0227 | 0.606 | 0.887 | 0.572 | 0.27 | 0.385
ATCTCTAGGTAACGTTCAGTGAAAGATCGATAGA | 0.596 | 0.51 | -0.179 | 0.297 | 0.462 | 0.836 | 0.58 | 0.792 | 0.317 | 0.669
TCATATAGGTAATACAGGTCAAAGTCGGCATCTA | 3.34 | 5.45 | 7.33 | 4.42 | 1.69 | 4.33 | 3.55 | 4.08 | 4.34 | 4.27
GCTAGTTGGTCAGTAAAAGGTCAAACACCGGTCG | 3.88 | 5.14 | 6.12 | 4.91 | 1.54 | 4.71 | 2.68 | 4.45 | 2.84 | 4.37
ATCTCTAGGTAAAGATAGTTCAGCGAATGCAAAT | 0.212 | 4.41 | 0.481 | 0.836 | 0.431 | 0.777 | 0.334 | 0.42 | 0.395 | 0.368
GCTTACGGGTCAAAGGTTCTAGCATGAATAGAAT | 6.11 | 4.09 | -0.0816 | 4.09 | -0.186 | 5.91 | 8.84 | 7.78 | 7.78 | 8.24
TTACCAAGGTGAAAGGTCCTTGATGCACGCCTTG | 1.03 | 1.02 | -0.388 | 1.06 | -1.03 | 3.88 | 5.66 | 6.39 | 4.88 | 6.09
ATATGTAGGTTAAGGGTCATTCGGGTTGGTTCGC | 5.36 | 4.83 | 3.47 | 4.62 | 1.81 | 6.53 | 12.2 | 10.3 | 11.7 | 12.2
ACAGACACGTGATGAAGGTAACTCAGGCTATCAT | 0.135 | 0.0254 | -0.272 | 0.133 | -0.0548 | -0.111 | 0.787 | -0.012 | 0.0893 | -0.0553
TGTTGTAGATCAAAGGTTAAGAAAGCCGAAGCCT | 1.59 | 2.17 | 0.185 | 1.96 | 0.623 | 4.47 | 7.96 | 7.88 | 7.16 | 9.01
CTCGAAAGGTCGGTTGAGGTGAGGATACGGATAA | 3.07 | 1.84 | -0.0492 | 1.43 | -0.104 | 2.68 | 0.677 | 1.09 | 0.294 | 1.02
GCATATAGCTAATACAAGGTGAAAGTCCGATTGT | -0.158 | -0.177 | 0.202 | -0.0693 | -0.0357 | 0.477 | 0.487 | 0.425 | -0.0371 | 0.33
GATACAGGGTCAAGGCCAGAGTGCGCGTATTGAT | 6.68 | 4.01 | 0.0458 | 3.51 | -0.343 | 5.4 | 5.81 | 5.34 | 2.09 | 4
GCTTGTAGATCTAGGTTAAGAAAGACTAAGCTAA | -0.373 | -0.228 | -0.5 | -0.166 | -0.791 | 1.14 | 0.547 | 0.539 | 0.267 | 0.418
CGAACTAGGTCATTGACCGGACAGTGAATAGTAA | 5.26 | 4.95 | 2.4 | 3.37 | 0.0098 | 4.46 | 7.14 | 6.07 | 3.06 | 5.48
CGTCCAAGGTCAAAGGTCTGTGAAGAGATGACGG | 7.64 | 5.46 | 1.27 | 4.26 | 0.554 | 5.87 | 7.08 | 6.81 | 4.47 | 6.48
CGTCCAAGTTCAAAGGTCAGTGAAGAGATGACGG | 6.81 | 5.86 | 2.94 | 4.98 | 1.4 | 5.95 | 6.58 | 6.54 | 4.28 | 6.22
TCGAGTAGGTTAGGGGCAATCAGAATGGCGTCGA | 0.369 | 0.37 | -0.18 | 0.715 | -0.231 | 1.41 | 1.53 | 2.73 | 1.47 | 2.42

Sequence | PBM binding z-score [1] | PBM binding z-score [2] | PBM binding z-score [3] | PBM binding z-score [4] | PBM binding z-score [5] | PBM binding z-score [6] | PBM binding z-score [7] | PBM binding z-score [8] | PBM binding z-score [9] | PBM binding z-score [10]
GATGCAGGGTCAGCTAGAGGCCAGAGTATGGAAA | 4.25 | 2.59 | -0.565 | 2.29 | -0.68 | 4.37 | 2.67 | 2.66 | 0.448 | 1.74
TCGAGTAGGTTATTCGGGGCATTCAGCCAACATA | 1.16 | 1.05 | 0.0577 | 1.51 | -0.7 | 1.69 | 0.35 | 1.19 | 1.13 | 1.07
ATCTCTAGCTAAAGTTCAGTGAAAGATCGATAGA | 0.485 | 1.83 | 1.89 | 1.01 | 0.585 | 1.74 | 1.63 | 3.25 | 1.53 | 2.85
ACTAGCAGGCCAAGGGTCACTCATGATTAGTCCG | 2.27 | 2.25 | 0.295 | 2.52 | -0.498 | 4.38 | 7.52 | 7.48 | 6.27 | 7.65
CTTCAAAGTTCAAGGTAACGTAACAGAAAGCAGC | 5.99 | 5.87 | 3.59 | 3.5 | 1.19 | 4.48 | 2.86 | 3.83 | 1.15 | 2.43
GCCGACAGGTGAAACGCAGGTAACTCAGGGTGGC | -0.479 | 0.0317 | -0.662 | -0.204 | -1.11 | 0.797 | 0.421 | -0.333 | -0.664 | -0.468
CCTACTGGGCCAGTCAGAGGTCATTGATCATATG | 2.43 | 3.71 | 5.39 | 3.58 | -0.105 | 3.66 | 2.18 | 3.32 | 0.876 | 2.2
ATCTCTAGGTAAGACTCAGTTCAGTGAAGAACGC | 0.226 | 0.477 | 0.614 | 0.261 | 1.05 | 0.0408 | -0.0322 | 0.385 | 0.412 | 0.159
ACTATTACTTGACTTAGGGCAACCGATACGACGC | 0.391 | 0.445 | 1.02 | 0.691 | 1.56 | 0.231 | 1.19 | 0.283 | 0.727 | 0.716
ATCGAGAGGTCGACGAGGTGAGTATACACCGTTT | 3 | 2.28 | -0.165 | 1.65 | -0.204 | 3.36 | 1.95 | 2.03 | 0.529 | 1.52
CCTATTAGTTGACCATAAGTGCAACCGAAGCTCG | 0.669 | 0.833 | 1.25 | 0.757 | 1.09 | 0.517 | 0.672 | 0.74 | 0.581 | 0.574
ATAGACAGGTGATGAAGGTAACTCAGGCTATCAT | -0.202 | -0.185 | -0.277 | -0.324 | 0.162 | -0.103 | 0.6 | 0.152 | 0.156 | -0.14
CGCCCAAGGTCAAGGTCAGTGAAAGAGACTCGAA | 7.66 | 5.71 | 1.02 | 4.47 | 1.05 | 5.96 | 6.1 | 5.9 | 2.41 | 4.9
AGAATGAGGTTAAGATCAGGGAAACAGAATACAT | 2.37 | 2.14 | -0.0625 | 1.9 | -0.0135 | 3.67 | 2.46 | 2.54 | 1.11 | 1.75
ATATGTAGATTAGCTGGGGTCATTCAGACTAGGC | 3.43 | 3.51 | 1.55 | 4.27 | 1.51 | 4.33 | 1.45 | 2.53 | 0.88 | 1.9
ATCCAAAGGTCGTGAGGTGAGTATACAGAAAGGC | 5.79 | 4.82 | 0.975 | 3.77 | 0.687 | 5.37 | 5.62 | 5.62 | 2.33 | 4.08
TTCCCAAGGTGAGCTGAGGTCGTTGATCCAACTC | 3.13 | 1.59 | -0.148 | 0.959 | -1.02 | 1.55 | -0.346 | 0.767 | -0.184 | 0.534
TTATATAGGTAATACAGGTGAAAGTCGGCATCTA | 0.622 | 1.12 | 0.509 | 0.772 | 0.539 | 2.7 | 3.5 | 3.07 | 2.07 | 2.5
TCTAGTTGGTCACGGAGGTCACATACGACGGGTA | 3.08 | 3.35 | 2.47 | 3.46 | 0.637 | 3.93 | 3.1 | 3.94 | 3.8 | 3.63
TAGCCTAGCTCATGCGGGCCAGTATAGTGTCGGC | -2.69 | -1.21 | -0.957 | -1.4 | -1.43 | -1.23 | -0.395 | -1.21 | -0.899 | -0.925
TCTTGTGGATCAACAGGAGGTTAAGAAAGATCGA | 0.0119 | 1.31 | -0.115 | 0.808 | -0.625 | 1.19 | 0.00768 | 1.18 | 2.49 | 1.87
CCGACTGGGGCAAGGTTACCATTACGCACAGCCA | 0.0277 | 0.227 | -0.221 | 0.492 | -0.9 | 1.75 | 2.79 | 3.17 | 0.732 | 2.4
CGACCAAGGTCAGAGAGGTCAGTGAATGCCGAGT | 6 | 4.97 | 2.61 | 4.23 | -0.0164 | 4.64 | 3.68 | 4.21 | 1.11 | 2.69
CGTCCAAGGTGATAGGAGGTCAGTGAAGACAGAT | 1.74 | 2.85 | 0.6 | 1.86 | -0.299 | 2.71 | 1.06 | 1.49 | 0.0813 | 0.512
